# IL-1B inflam inh – inflammasome signaling inhibition, IL-1 beta readout | activity change, % at 57.5 µM | 360,000 compounds, 4.7% hits | THP-1 LPS/ATP IL-1B secretion, AlphaLISA, 16 h; active compounds read low; in the data active = activity change below about -50%; inconclusive = mostly about -30% to -49%
#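 THP-1 cells pretreated 1 hr with compounds (up to 57.5 uM final), then stimulated with LPS (250 ng/mL final) plus ATP (1.25 mM final); secreted IL-1B measured by AlphaLISA after 16 hr, decreased signal indicating inhibition.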
# TDP1 cell CPT – growth inhibition of DT40 Tdp1-/-;hTDP1 cells with camptothecin (screen for TDP1 inhibitors); chicken DT40 Tdp1-/-;hTDP1 cells + 20 nM CPT, ATP luminescence, 48 h; Potency, µM (highest dose often 46.2 µM), actives largely listed as inhibitors; 420,000 compounds, 12% hits; AID 686979; note: nearly all actives have a fitted effect of over 55% in size
#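 Cell growth measured by CellTiter-Glo luminescence after a minimum 48 h, 37 C compound exposure with 20 nM CPT in Tdp1-knockout DT40 cells stably expressing hTDP1, seeded 400/well; qHTS titration format.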
# VP16 counter – Gal4-VP16 reporter inhibition counter-screen; Potency, µM (series often up to 53.6 µM), usual class: inhibitors; Drosophila S2 Gal4-VP16 UAS-luciferase, luminescence, 20 h; 310,000 compounds, 3.5% hits; AID 2546;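 note: Gal4-VP16 expression switched on by copper sulfate through the metallothionein promoter; nearly all actives have a fitted effect of over 50% in size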
# RORg inh – ROR gamma (mouse) transcription inhibition. P51450. Drosophila S2 Gal4-RORgamma UAS-luciferase reporter, 20 h. Potency, µM (top dose mostly 53.6 µM), most hits filed as inhibitors. 310,000 compounds, 5.4% hits. AID 2551; note: nearly all actives have a fitted effect of over 60% in size
# Target sequence (P51450 whole entry, looked up, the tested form may be a part): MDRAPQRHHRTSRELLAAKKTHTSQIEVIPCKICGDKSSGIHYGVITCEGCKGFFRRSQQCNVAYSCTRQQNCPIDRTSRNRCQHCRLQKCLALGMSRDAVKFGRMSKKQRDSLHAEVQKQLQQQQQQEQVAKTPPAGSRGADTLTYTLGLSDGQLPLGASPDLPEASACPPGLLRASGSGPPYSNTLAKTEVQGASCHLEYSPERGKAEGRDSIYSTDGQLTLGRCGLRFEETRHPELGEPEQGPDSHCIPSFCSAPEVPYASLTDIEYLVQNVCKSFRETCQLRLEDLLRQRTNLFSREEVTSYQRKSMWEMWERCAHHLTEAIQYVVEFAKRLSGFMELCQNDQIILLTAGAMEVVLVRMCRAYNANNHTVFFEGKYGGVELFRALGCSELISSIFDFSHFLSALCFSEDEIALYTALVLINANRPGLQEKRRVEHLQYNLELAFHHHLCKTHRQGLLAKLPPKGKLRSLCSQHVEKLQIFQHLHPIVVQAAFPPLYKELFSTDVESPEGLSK
#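 A Gal4/UAS one-hybrid system in insect cells: metallothionein-promoter Gal4–ROR gamma fusion plus Photinus luciferase reporter. Copper sulfate 700 uM final, 20 hr ambient incubation, luminescent detection after 10 min with reagent.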
# ELG1 repair inh – inhibitors of ELG1-dependent DNA repair in HEK293T cells | 330,000 compounds, 2.3% hits | AID 504467 | Potency, µM (top dose mostly 46.1 µM), actives largely listed as inhibitors | HEK293T ELG1-luciferase reporter, luminescence, 16 h; DNA damage induced by 5-fluorouridine; note: nearly all actives have a fitted effect of over 55% in size
#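 Reporter activity after DNA damage by 5-fluorouridine is monitored. Compound-treated cells incubate 16 hr at 37 °C, then ONE-Glo is added for 30 min before luminescence reading.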
# DT40 TDP1 no CPT – qHTS for Inhibitors of human tyrosyl-DNA phosphodiesterase 1 (TDP1): qHTS in cells in absence of CPT | AID 686978, 2013 | DT40 Tdp1-/- hTDP1 cells, no CPT, ATP luminescence, 48 h | 420,000 compounds, 15% hits | Potency, µM (titrated, usually from 46.2 µM), hits mostly inhibitors; note: nearly all actives have a fitted effect of over 55% in size
#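 Chicken DT40 Tdp1-/- cells stably complemented with human TDP1 were seeded at 400 cells/well with DMSO in place of 20 nM camptothecin. After compound pinning, cells grew at least 48 hr at 37 °C; viability read by CellTiter-Glo luminescence.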
# Hits are given with their value; . = inactive; ? = inconclusive; / = not tested or not shown; ! = not active in a repeat; [ ] = dose if it differs, or a comment. Most compounds without a hit are left out; they make up all but 21% or so of the library. Unless noted, calls come from the whole dose curve; as a rule, active = well fitted curve in the direction sought with a large enough effect; inconclusive = small, poorly fitted or top-dose-only effect, or another doubt; inactive = no such curve, though single readings can be large; an effect the other way counts as inactive or inconclusive.
SMILES,IL-1B inflam inh,TDP1 cell CPT,VP16 counter,RORg inh,ELG1 repair inh,DT40 TDP1 no CPT
COc1ccc(CNc2ncnc3onc(-c4ccc(F)cc4)c23)cc1,/,21µM,/,/,/,29µM
CCOC(=O)C1(Cc2ccccc2C)CCCN(C(=O)c2ccc(CSC)o2)C1 (stereo not drawn),.,?,.,.,.,?
CCOC(=O)CSc1nnc(-c2c[nH]c3ccccc23)o1,-93,.,.,.,.,.
COc1ccc(NC(=O)C2(C)CCN2CC2CCCCC2)cc1OC (stereo not drawn),.,?,/,/,/,14.6µM
N[C@@H]1CCN(O)C1=O,/,.,.,.,/,.
Cc1cc(C)c(OCCCCN(C)Cc2ccccc2)c(C)c1,.,?,.,.[1.91 µM],.,23µM
N#CCSCC(=O)Nc1ccc(Cl)cc1,.,.,.,.,.,.
Cc1ccc(CNC(=O)CCCCn2c(=O)c3ccccc3n(Cc3ccc(Cl)cc3)c2=O)cc1,/,.,/,/,/,?
CC1(C)C[C@@H]2C[C@@](C)(CN2C(=O)c2ccccc2)C1,.,?,.,.,.,15µM
COc1cc(C(=S)N2CCOCC2)ccc1OC(=O)c1ccccc1,.,.,/,/,.,.
Cc1ccc(CS(=O)(=O)Cc2ccc(C(=O)NC3CCCCCC3)o2)cc1,.,?,.,?,18µM,?
O=C(O)c1ccc(N2C(=O)CSC2=S)cc1,-62,?,/,/,/,?
CCNC(=O)C1(C)CCN(C(=O)c2cc(OC)c(OC)c(OC)c2)C1 (stereo not drawn),.,.,/,/,/,.
CCOC(=O)C1Nc2ccc(C)cc2C2C=CCC12 (stereo not drawn),.,?,/,/,/,18.4µM
Cc1ccc(CN2CCSc3ccc(C(=O)NCc4ccccn4)cc32)cc1,.,?,.,?,.,.
Cc1ccccc1CSc1nnc([C@@H]2CCCN2)o1,.,.,.,.,.,.
Cc1ccc(-n2nnnc2SCC(=O)Nc2cc(C)on2)c(C)c1,.,.,.,.,.,.
CC(C)(C)S(=O)(=O)/C(C#N)=N/Nc1ccc(S(C)(=O)=O)cc1,.,.,.,.,.,.
CC12CCC(O)CC1=CCC1C2CCC2(C)c3[nH]ncc3CC12 (stereo not drawn),.,.,/,/,/,.
CCOC(=O)N1CCN(C(=O)c2ccc3c(c2)sc2nc(-c4ccc(OC)cc4)cn23)CC1,.,?,.,.,?,23µM
Cc1csc(N(C(=O)c2cccc(S(=O)(=O)N3CCCC3)c2)c2ccccc2)n1,.,21µM,.,.,21µM,18µM
Oc1ccccc1/C=N/NC(=S)NC1CC2CC1C1C=CCC21 (stereo not drawn),?,3.66µM,11.2µM,8.91µM,?,4.11µM
CC1=Nc2ccc(C)c3nc(C)cc(c23)N1c1ccc(C)cc1,.,?,/,/,/,16µM
CCN1CCN(c2nc(-c3cccnc3)nc3ccccc23)CC1,.,.,.,.,.,.
COc1ccc(S(=O)(=O)N2CCCC(c3cc(C(=O)NCc4cccnc4)no3)C2)cc1 (stereo not drawn),.,23µM,/,/,/,?
SMILES,IL-1B inflam inh,TDP1 cell CPT,VP16 counter,RORg inh,ELG1 repair inh,DT40 TDP1 no CPT
COc1ccc(C2CC(=O)c3cnc(NC(=O)c4ccco4)nc3C2)cc1 (stereo not drawn),.,.,.,.,.,.
COc1ccc(-c2noc(CCC(=O)NC3CCCCC3)n2)cc1,.,?,.,.,.,?
O=C1c2ccccc2NC(c2ccc(O)cc2)N1Cc1ccco1 (stereo not drawn),.,.,.,.,.,?
CCOC(=O)C1=C(C)NC(C)=C(C(=O)OCC)C1c1ccncc1,.,?,/,/,/,?
NC(=O)c1ccccc1NC(=S)NC(=O)CCc1ccccc1,.,3.7µM,.,?,.,2.6µM
Cc1ccc(-c2nc(=Nc3c(C)cc(C)cc3C)sn2-c2ccccc2)cc1,/,5µM,/,/,/,2.2µM
CCc1cccc(NC(=O)c2ccc(Cn3c(=O)[nH]c4ccsc4c3=O)cc2)c1,.,.,.,.,.,.
OC(CNCc1ccccc1)c1ccccc1 (stereo not drawn),.,.,.,.,.,.
NC(=O)n1c(O)c(C(=O)c2cccs2)c2cc(Cl)ccc21,/,.,.,.,/,?
COc1ccc2c(c1)C(=O)N(c1ccc(C)cc1C)C(=O)C2(C)C,.,.,.,.,.,?
C/C(=N\NC(=O)c1ccc(Cl)cc1)c1cccnc1,.,.,.,.,?,.
COc1ccccc1-c1ccc(C(=O)O)o1,.,.,.,.,?,.
CCOc1ccc2oc(=O)cc(CN3CCN(C(=O)c4ccc(Cl)cc4)CC3)c2c1,/,?,/,/,/,20.6µM
CCOC(=O)c1ccc2c(c1)N(Cc1ccccc1C)C(=O)c1ccccc1S2=O (stereo not drawn),.,14.1µM,22.4µM,.,16.4µM,?
Cc1cccc2sc(N(CCCN(C)C)C(=O)c3ccc(Cl)s3)nc12,-62,23µM!,?,?,.,?
CC(C)CN(C1CCS(=O)(=O)C1)S(=O)(=O)c1ccc(C(C)C)cc1 (stereo not drawn),.,?,/,/,.,?
COc1ccc(-c2nnc3c4ccccc4c(C)nn23)cc1,.,?,.,.,?,18µM
COc1ccc(NC(=S)NC(=O)Cc2ccccc2)cc1,.,.,7.1µM,8.9µM,?,.
CCOC(=O)C1CCCN(S(=O)(=O)c2cc(OCC(=O)NC3CCCCC3)c(C)cc2Cl)C1 (stereo not drawn),.,18µM,.,.,21µM,18µM
CC(C)Nc1ccc(C(CC(N)=O)NC(=O)Cc2ccc(Br)cc2)cc1[N+](=O)[O-] (stereo not drawn),.,13µM,.,.,?,20.6µM
Cc1ccc(C)c(N2N=C(C(=O)OCc3nnc(-c4ccccc4Br)o3)CCC2=O)c1,.,.,/,/,/,.
O=C(Nc1cccc(Cl)c1Cl)C1CCN(C(=O)c2cccs2)CC1,.,.,.,.,.,.
CSc1ccccc1NC(=O)C1(C)CCN1C(=O)Cc1ccccc1Cl (stereo not drawn),.,.,/,/,/,.
COc1ccc(C(=O)NC(=S)NNC(=O)Cc2cccs2)cc1,.,?,?,6.31µM,.,?
C[C@@H]1CN([C@@H](C)CO)C(=O)c2cc(Br)cnc2O[C@H]1CN(C)S(=O)(=O)c1cccs1,.,?,/,/,/,?
CC(=O)Nc1ccc(S(=O)(=O)N2CCN=C2SCc2ccc(C)cc2)cc1,.,?,.,?,?,?
C[C@H](CO)N1C[C@H](C)[C@@H](CN(C)S(C)(=O)=O)Oc2ccc(NC(=O)Cn3cnnn3)cc2C1=O,.,.,/,/,.,.
COCCn1cc(C(=O)N2CCC(C)CC2)c2c3ccccc3n(C)c2c1=O,.,.,.,.,.,.
COc1ccccc1NS(=O)(=O)c1cc(C(=O)N2CCCC2)ccc1F,.,.,/,/,.,.

# Source: PubChem BioAssay (National Center for Advancing Translational Sciences (NCATS))
